# NADH coupling: blocks coupling enzymes of NAD/NADH assays; IC50, µM (top dose mostly 10 µM), for inactives: at the highest dose inhibition; 65,000 compounds, 0.02% hits; coupled PK/LDH NADH assays, four targets;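 active means single-dose screening hits from any of four coupled enzyme assays that gave an IC50 when retested across doses; inconclusive means no clear call, values can overlap the other calls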;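 further: the DPM-DC format reads NADH fluorescence rather than 340 nm absorbance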
# PMK inhibit: S. pneumoniae PMK inhibition; purified PMK, PK/LDH-coupled NADH absorbance 340 nm; inhibition, % at 10 µM; 65,000 compounds, 0.49% hits;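 active means top-ranked compounds by inhibition in the single 10 µM screen, taking a fixed number of the strongest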;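 further: 0% = full reaction with DMSO carrier and 100% = background rate without enzyme reaction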
# Spn MK inh: inhibitors of Streptococcus pneumoniae mevalonate kinase; purified MK, PK/LDH-coupled NADH absorbance 340 nm; inhibition, % at 10 µM; 65,000 compounds, 0.48% hits; AID 555;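 active means ranked among the strongest by inhibition in the single 10 µM screen, a fixed top-ranked set picked for dose follow-up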
# A340 absorber: compounds absorbing at 340 nm. compound absorbance at 340 nm, fold over control. fold change at 10 µM. 65,000 tested, under 10 active. AID 708;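 active means at 10 µM dose, initial 340 nm absorbance at least 2 fold that of control wells; inactive means change under 2 fold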;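 further: initial absorbance extrapolated from kinetic A340 decline of NADH oxidation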
# Spn DPM-DC inh: blocks S. pneumoniae diphosphomevalonate decarboxylase; purified DPM-DC, PK/LDH coupled NADH fluorescence; calls only at 10 µM; 65,000 compounds, 0.49% hits; AID 556;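 active means the 320 compounds with the highest percent inhibition in the single-dose primary screen, excluding strongly autofluorescent ones, cut at about 32% in these data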;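 further: kinetic rate of NADH fluorescence loss reporting ADP formed by the decarboxylase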
# Autofluor 339: intrinsic fluorescence of library compounds, ex339/em460 – biochemical, MLSMR library, data from DPM-DC assay, artefact control, profiling panel. compound autofluorescence, ex339/em460 nm, NADH buffer; hits give high values; 1 = no-compound wells, NADH background. fluorescence fold increase at 10 µM. 65,000 compounds, 5.5% hits;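 active means at 10 µM, mean starting fluorescence two-fold or more over control wells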;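 further: signal is the first read of a kinetic run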
# Active calls of the source: *; i = inactive; ? = inconclusive; · = no result shown; + = active, no number. Only some compounds are listed: those with a hit (about 6.5% of all), similar ones and a draw of the others.
SMILES,NADH coupling,PMK inhibit,Spn MK inh,A340 absorber,Spn DPM-DC inh,Autofluor 339
CCOC(=O)c1cc(-c2cc3ccccc3o2)nc2c1c(=O)[nH]c(=O)n2CCOC,9%,15,2,1.1,·,5.1*
COC(=O)c1ccccc1NC(=O)c1cc(-c2cccc(OC)c2)on1,4%,11,2,1.1,i,1.4
CN(Cc1ccccc1)c1nc2c(c(=O)[nH]c(=O)n2C)n1C,7%,12,10,1,i,1
Cc1cnc(SCCc2ccncc2)nc1C,6%,3,16,1.1,+,1.1
CC(=O)N(Cc1cccnc1)Cc1cc2ccc(C)cc2[nH]c1=O,9%,11,8,1.1,i,1.4
Cc1ccc2cc3c(NC(=O)CC(C)C)nn(C)c3nc2c1,6%,0,15,1,i,2
Cc1nonc1OCCNC(=O)C12CC3CC(CC(C3)C1)C2,11%,3,19,1.1,i,1.1
CNS(=O)(=O)c1cccc(C(=O)OC2CCCCC2=O)c1 (stereo not drawn),11%,28*,4,0.99,i,1.1
CCCCOC(=O)C1=C(C)Nc2ncnn2C1c1cc(OC)c(OC)cc1OC (stereo not drawn),6%,9,9,1,i,1.1
CCN(CC)c1ccc2cc(-c3nc4ccccc4n3C)c(=O)oc2c1,5%,4,5,1.1,·,2.1*
CC(=O)Nn1cc2c(c1-c1ccccc1)c(=O)n(C)c(=O)n2C,7%,7,1,1,i,1.7
Nc1c(C(=O)NCCN2CCOCC2)c2nc3ccccc3nc2n1-c1ccccc1,8%,5,10,1,·,3.9*
Cc1nc2oc3c(NCc4ccccn4)ncnc3c2c2c1COC(C)(C)C2,5%,3,0,1,+,1.9
Cc1ccc(-c2nc(-c3cccnc3)no2)cc1,7%,3,6,1,i,1.1
Cc1ccc2cc3cc(C(=O)NCc4ccc5c(c4)OCO5)oc3nc2c1,2%,1,2,1.1,·,5.2*
CN(C(=O)c1cccc(C#N)c1)c1nnc(-c2ccncc2)s1,12%,13,0,1,i,2.4*
O=c1cc(Cn2ccnc2)c2cc3c(cc2o1)CCC3,12%,13,10,1,i,2.2*
CC1CCN(c2oc(-c3cccc4ccccc34)nc2C#N)CC1,13%,10,9,1,·,3*
CC(=O)Nc1ccc2oc(-c3cc(F)c(F)cc3Cl)nc2c1,4%,2,6,1.1,·,3.8*
CCOC(=O)C(CC)Sc1nc(-c2ccc(OC)cc2)nc2c1c(=O)n(C)c(=O)n2C (stereo not drawn),5%,8,2,1.1,·,5*
COc1ccc2[nH]c(=O)c(CN(CCCN(C)C)C(=O)Nc3ccc(F)cc3)cc2c1,6%,9,3,1.1,i,2.7*
COc1ccc(-c2ccc(-c3noc(C)n3)c(OC)n2)cc1,7%,9,5,1.2,·,3.8*
CC(=O)Nc1nc2c(c3c1c(=O)oc1ccccc13)CCCCC2,3%,0,8,1,i,1.2
COC(=O)c1ccc(-c2nc3ccccc3o2)cc1,2%,3,0,1.1,·,4.6*
CCOc1cc(C(=O)N(C)c2ccccc2)cc(OCC)c1OCC,2%,0,5,1.1,i,1
SMILES,NADH coupling,PMK inhibit,Spn MK inh,A340 absorber,Spn DPM-DC inh,Autofluor 339
O=C(c1ccccc1-c1nc(-c2ccc(Cl)cc2)no1)N1CCCC1,4%,7,6,1,i,1
CC(C)N(CCc1ccncc1)C(=O)Nc1ccc(Cl)c(Cl)c1,5%,9,5,1.1,i,1.1
Cc1cc(OCc2nn[nH]n2)c2c(C)c(Cc3ccccc3)c(=O)oc2c1,10%,12,7,1.1,·,3.9*
CCOC(=O)C1CCCCN1C(=O)CCc1c(C)nc2cc(-c3ccccc3)nn2c1C (stereo not drawn),13%,13,7,1.1,i,1.9
COc1ccc(-c2cc(N3CCCC3)n3ncnc3n2)cc1,4%,11,8,1,i,1.2
O=c1oc2ccccc2cc1-c1cn2cccnc2n1,20%,19,20,1.2,·,3.6*
N#Cc1cc2c(=O)n3ccccc3nc2n(CCCN2CCOCC2)c1=O,12%,14,10,1,·,3.9*
CCOC(=O)Cc1c(C)nc2c(-c3cccc(Br)c3)c[nH]n2c1=O,3%,4,1,1.1,·,2.2*
O=C(O)CCS(=O)(=O)Cc1ccccc1F,9%,27*,1,1,i,1.1
CCOC(=O)c1c(C)[nH]c(C(=O)COC(=O)c2ccccc2NC(=O)c2ccco2)c1C,19%,15,0,1.1,+,3.4*
O=S(=O)(Nc1ccc2c(c1)OCO2)c1ccc(Br)s1,11%,13,7,0.99,i,0.99
O=C(Nc1cccc(F)c1)c1ccc2c(c1)OCO2,4%,8,18,1,i,1.1
COc1ccc(-n2nc3ccc(NS(C)(=O)=O)cc3n2)cc1Cl,5%,1,8,1.2,·,3.8*
Cc1cccn2c(=O)c3cc(C(=O)NCCN4CCOCC4)c(=N)n(CCc4ccccc4)c3nc12,0%,0,0,1.1,·,2.3*
CCOC(=O)c1oc2ccc3c(c2c1C)C(=O)CC1(CCN(C(=O)OCC)CC1)O3,5%,5,9,1,i,1.5
COc1cc(NC(=O)c2cc3c(=O)n(C)c4ccccc4c3n2C)cc(OC)c1OC,4%,0,8,1.1,·,2*
c1ccc(N2CCN(c3nc(NCc4ccco4)c4ccccc4n3)CC2)cc1,1%,0,3,1,i,1.6
O=C1NCCN1C(=O)C12CC3CC(CC(C3)C1)C2,3%,10,0,1,i,1.1
O=C1CCCc2c1[nH]c1ccc(CN3CCCCC3)cc21,3%,0,6,1.1,·,2.1*
N#CC(c1nc2ccccc2nc1N1CCCC1)S(=O)(=O)c1cccs1 (stereo not drawn),11%,9,9,1.1,i,2.7*
CCCCNC(=O)COC(=O)c1cc2c(C)nn(-c3ccccc3)c2s1,13%,17,8,1,i,2.5*
COc1ccc(-c2nc(C#N)c(NCCCN(C)C)o2)cc1OC,8%,16,33,1,·,3.1*
O=C(NCc1ccc2c(c1)OCO2)c1cc(S(=O)(=O)N2CCCCC2)ccc1F,4%,12,0,1,i,1
COc1ccc2[nH]c(=O)c(CN(C(=O)c3ccccn3)c3ccccc3)cc2c1,12%,10,13,1.1,·,3.4*
CC(C)c1nc2oc3c(NCC4CCCO4)ncnc3c2c2c1COC(C)(C)C2 (stereo not drawn),11%,12,9,1,·,3.8*
C[C@H]1C[C@@H]2[C@H]([C@@H](O)C[C@@]3(C)[C@H]2CC[C@]3(O)C(=O)CO)[C@@]2(C)C=CC(=O)C=C12,4%,7,8,0.98,i,1.1
CCn1c(=O)cc(OCC(=O)N2CCCC2)c2ccccc21,0%,0,0,1,i,1.1
COCCNC(=O)C(c1ccc(C)o1)N(C(=O)c1snc(C(N)=O)c1N)c1ccc(C)c(C)c1 (stereo not drawn),7%,8,2,1,i,1.6
COc1ccc(-c2c(C(F)(F)F)oc3c(CN4CCN(C)CC4)c(O)ccc3c2=O)cc1,4%,12,2,1,i,1.1
Cc1cc(C)n(-c2nc(-n3nc(C)cc3C)c3c4c(sc3n2)COC(C)(C)C4)n1,7%,0,11,1.1,i,1.3

# Source: PubChem
